# Experimental data from PubChem BioAssay (NCI).
# About 83,000 compounds went through this panel and 20% of them were active in at least one assay; those are over-represented in the sample as a whole.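 A percent growth of 40 corresponds to 60% growth inhibition; 0 means no net growth; -100 means all cells died. Active threshold: below 10.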 Values without a mark were called inactive. The source made the active and inactive calls.
# Test system: RPMI-8226 leukemia
# Experiment: NCI-60 one-dose screen, 48 h (100 = growth as untreated, 0 = no growth, -100 = all killed)
# Settings: 10 µM unless noted
# Experimental: Growth inhibition of the RPMI-8226 human tumor cell line is measured as a screen for anti-cancer activity. Cells are grown in 96 well plates and exposed to the test compound for 48 hours. Compounds are tested at a single concentration, which is 10^-5 M for most compounds. The reported endpoint is percent growth (GI% or GIPRCNT), where numbers from 0 - 100% represent growth inhibition, and numbers from -100% - 0 represent cell death. For example, a value of 40 represents 60% growth inhibition. A value of 0 means no net growth occurred over the course of the experiment. A value of -40 indicates 40% of cells at the beginning of the experiment died by the end of the experiment. A value of -100 means all cells are dead at the end of the experiment.
# NCI-60 Human Tumor Cell Lines Screen was performed using the standard one-dose NCI protocol, which is described in more detail at https://dtp.cancer.gov/discovery_development/nci-60/default.htm.
# Compounds with GIPRCNT values below 10 were considered active. Activity score was based on GIPRCNT using the following formula: […]
# Score is 0 for GIPRCNT values of 100 or above, 50 for GIPRCNT values of 0, and 100 for GIPRCNT values of -100.
row,SMILES,growth
1,COc1cccc(C2C(C#N)=C(N)Oc3cc4c(cc32)OCO4)c1 (stereo not given),23.8%
2,C=C[C@H]1CCC/C=C/[C@@H]2C[C@H](O)C[C@H]2[C@H](O)/C=C/C(=O)O1,-4.42% (active)
3,COc1cc(-c2nc(-c3ccc(-c4nc5ccc(F)cc5[nH]4)cc3)no2)cc(OC)c1OC,-15.3% (active)
4,OC(COCc1ccccc1)COCc1ccccc1,109%
5,COc1cnc2c(c1)C(=O)c1c-2n(CCCN2CCN(C)CC2)c(=O)c2cc(Cl)ccc12,43.5%
6,C[Si](C)(C)C(c1ccccc1)c1ccccc1,91.6%
7,Cc1nn(-c2ccccc2)c2nc3c(nc12)C1=NCCN1C(c1ccc(Cl)cc1)N3 (stereo not given),45.6%
8,CCOC(=O)Cn1c(-c2nonc2NC(=O)c2ccccc2F)nc2ccccc21,40.6%
9,C#Cc1cccc(Nc2nc3cc([N+](=O)[O-])ccc3nc2Nc2ccc(O)cc2)c1,11.9%
10,N#Cc1ccc(-c2ccc(-c3cccs3)o2)cc1F,70.7%
11,COc1cc(/C=C/c2cc(/C=C/c3ccc(O)c(OC)c3)n(C(=O)Nc3ccc(F)c(Cl)c3)n2)ccc1O,-11.3% (active)
12,COc1cc(CN(c2ccc(C)cc2)C2OC(=O)c3ccccc32)cc(OC)c1OC (stereo not given),85.4%
13,CC1CCCN(CCCCOc2ccc(-c3ccc(C#N)cc3)cc2)C1 (stereo not given),71.1%
14,CC(C)c1ccc2c(c1)CCC1C2CCCC1(C)NCc1ccccc1 (stereo not given),-35.2% (active)
15,COc1ccc(C(=O)O)cc1.[Ag],103%
16,CC(=O)c1ccc(N2C(=O)c3ccc(Oc4ccccc4)cc3C2=O)cc1,101%
17,COc1ccccc1-[n+]1cc(-c2ccc(-c3ccccc3)cc2)n2c1CCCCC2,-14.7% (active)
18,NS(=O)(=O)c1ccc(CCn2c(SCC(=O)N/N=C/c3cccnc3)nc3ccccc3c2=O)cc1,49.7%
19,CC(CN1CCN(CC(C)Nc2ccnc3cc(Cl)ccc23)CC1)Nc1ccnc2cc(Cl)ccc12 (stereo not given),-32.2% (active)
20,O=C(CCl)N1c2ccccc2Oc2ccc3ccccc3c21,-24.7% (active)

row,SMILES,growth
1,COC(=O)OC1C(O[C@H]2C[C@H]3[C@@H]4CC=C5C[C@@H](O)CC[C@]5(C)[C@H]4CC[C@]3(C)[C@H]2[C@H](C)C(=O)CCC(C)C)OCC(O)C1OC1OCC(O)C(O)C1OC(=O)c1ccc(OC)cc1 (stereo not given in full),-40.7% (active)
2,O=S1(=O)NCCCN1CCNc1nccc(-c2c(-c3cccc(O)c3)nc3sccn23)n1,107%
3,O=C(NNC(=O)c1cccc(Cl)c1)c1ccccc1,101%
4,NC(CCC(=O)NC(CS)C(=O)NCC(=O)O)C(=O)O (stereo not given),74.2%
5,CCCCCCCCCCCCNC(=O)N[C@H](C(=O)N[C@H]1/C=C/CCNC(=O)/C=C/[C@H](C)NC1=O)C(C)C,41.1%
6,COc1ccc(-c2nc3ccccc3n3cccc23)cc1,75.6%
7,CC(C)(C)[Si](C)(C)OC1[C@@H](O[Si](C)(C)C(C)(C)C)[C@@H](CNC(=O)NC(=O)NC(=O)CI)O[C@H]1n1cnc2c(NC(=O)Nc3ccccc3)ncnc21 (stereo not given in full),35.2%
8,C#CCNc1nc(NCCNC(=O)CCl)nc(N(C)CCCCc2ccccc2)n1,89.2%
9,Cc1cc(Nc2c3ccccc3nc3ccccc23)ccc1NS(C)(=O)=O,31.2%
10,C=C(c1ccc(C(=O)NCCCn2ccnc2)cc1)c1cc2c(cc1C)C(C)(C)CCC2(C)C,22.7%
11,O=C(N/N=C/c1ccc([N+](=O)[O-])o1)c1ccc(O)cc1,39.8%
12,C/C(=N\NC(=O)CSc1nc2ccccc2c(=O)n1CCc1ccc(S(N)(=O)=O)cc1)c1ccc(Br)cc1,49.7%
13,O=[N+]([O-])c1ccc(Sc2nc(Cl)nc(NC3CCCC3)n2)cc1,-7.18% [100 µM] (active)
14,O=C1NN(C(=O)c2ccccc2)C(c2ccc(Cl)c(Cl)c2)=C/C1=C\c1ccccc1[N+](=O)[O-],2.27% [6.75 µM] (active)
15,O=[N+]([O-])c1ccc(N=Nc2c(NNc3ccc([N+](=O)[O-])cn3)cc(S(=O)(=O)O)c3ccccc23)nc1,90%
16,NC(=O)N/N=C\c1ccc([N+](=O)[O-])o1,86%
17,CC(=O)Nc1ccc(/C=N/N2CCCCCC2)cc1,116%
18,c1ccc(-c2ccc(-c3ccccc3)[nH]2)cc1,79.7%
19,Cc1cc2nc(CN)[nH]c2cc1C,96.5%
20,CC1(C)CN(CCNc2nccc(-c3c(-c4cccc(O)c4)nc4sccn34)n2)S(=O)(=O)N1,96.1%
